# Source: PubChem BioAssay
# TEAD-YAP inh: TEAD-YAP interaction inhibition, primary screen, TEAD-YAP interaction inhibitor project, luminescence, HEK-TIYL cells; 640,000 tested, 1.4% active; TEAD-Gal4/YAP UAS-luciferase luminescence; inhibition, % at 9.12 µM; in the data active = inhibition above about 32%;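 also: 0% = median of test compound wells and 100% = reference inhibitor wells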
# GPR151 ag: activators of human GPR151, primary screen, cell-based, PathHunter beta-arrestin, luminescence | G-protein coupled receptor 151 (Homo sapiens), Q8TDV0 | 650,000 tested, 1% active | activation, % at 11.2 µM | PathHunter beta-arrestin GPR151 cells | AID 1508602, 2020; in the data active = activation above about 4.9%;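 also: 0% = median of compound wells and 100% = cells with positive control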
# MITF inh: MITF inhibitors, primary screen, biochemical, AlphaScreen, human; Microphthalmia-associated transcription factor (Homo sapiens), O75030; AlphaScreen MITF homodimerization, bead proximity signal; inhibition, % at 2.6 µM; 650,000 tested, 0.91% active; AID 1259374, 2018; in the data active = inhibition above about 50%;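 also: 0% = vehicle wells with protein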
# FBW7 activator: FBW7 E3 ligase activators, primary screen, biochemical, AlphaScreen, human | F-box/WD repeat-containing protein 7 (Homo sapiens), Q969H0 | AlphaScreen FBW7–phospho-cyclin E peptide binding, activator screen | normalized activity (activation), % at 26.1 µM | 650,000 tested, 0.13% active | AID 1259310, 2017; in the data active = normalized activity above about 1.9%;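 also: purified mutant Fbw7 with reduced substrate affinity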
# Target sequence (Q969H0 whole entry, looked up): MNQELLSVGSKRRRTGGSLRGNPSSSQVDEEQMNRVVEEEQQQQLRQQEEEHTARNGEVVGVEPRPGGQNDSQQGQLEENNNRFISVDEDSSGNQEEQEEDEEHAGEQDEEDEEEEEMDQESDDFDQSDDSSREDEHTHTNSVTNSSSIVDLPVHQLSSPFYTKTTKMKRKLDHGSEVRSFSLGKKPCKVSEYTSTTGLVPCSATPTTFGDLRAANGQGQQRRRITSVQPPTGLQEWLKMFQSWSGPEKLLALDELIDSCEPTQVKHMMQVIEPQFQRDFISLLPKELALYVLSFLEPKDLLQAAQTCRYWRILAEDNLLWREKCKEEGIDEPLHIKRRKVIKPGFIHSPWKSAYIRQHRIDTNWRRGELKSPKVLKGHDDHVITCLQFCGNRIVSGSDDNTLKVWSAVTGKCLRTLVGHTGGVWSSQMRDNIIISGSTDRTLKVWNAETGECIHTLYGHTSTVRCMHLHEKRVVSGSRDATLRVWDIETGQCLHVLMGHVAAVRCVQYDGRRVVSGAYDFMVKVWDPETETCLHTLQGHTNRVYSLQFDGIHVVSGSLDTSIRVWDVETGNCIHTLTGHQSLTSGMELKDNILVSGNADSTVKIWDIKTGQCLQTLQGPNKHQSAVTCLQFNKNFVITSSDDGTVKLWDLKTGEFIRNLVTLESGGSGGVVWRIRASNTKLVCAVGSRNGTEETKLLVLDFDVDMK
# MITF confirm: MITF inhibitors, retest of hits, confirmation, biochemical, AlphaScreen, triplicate | shares compounds with MITF inh | AlphaScreen MITF homodimerization, biotin/His-MITF beads | inhibition, % at 2.6 µM | 4,700 tested, 16% active | AID 1259372, 2018;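 active = inhibition above a cutoff derived from the DMSO control wells, cut at about 28% in these data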;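 also: 0% = MITF dimer wells with DMSO only; inhibitors lower the bead chemiluminescence by keeping MITF from dimerizing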
# AS interf DR: AlphaScreen optical interference compounds, dose response, counter-screen, biochemical, HTS | shares compounds with MITF inh | AlphaScreen optical interference counterscreen, cell-free | IC50, µM | 480 tested, 6% active; call rule not given here
# AS interf ctr: AlphaScreen optical interference compounds, counter-screen for MITF inhibitor project, biochemical, triplicate; 4,700 tested, 7.6% active; LysRS AlphaScreen counterscreen, signal interference; inhibition, % at 2.6 µM; shares compounds with MITF inh;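 active = inhibition above a cutoff derived from the DMSO control wells, cut at about 30% in these data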
# Active calls of the source: *; i = inactive; . = no result shown. Only some compounds are listed: those with a hit (about 3.5% of all), similar ones and a draw of the others.
SMILES,TEAD-YAP inh,GPR151 ag,MITF inh,FBW7 activator,MITF confirm,AS interf ctr,others
CCS(=O)(=O)NCC(c1cccs1)S(=O)(=O)c1ccc(C)cc1 (stereo unspecified),-2,3,85*,3.2*,82*,4,AS interf DR=>6.6
COc1ccc(C(=O)NC(c2ccco2)c2cc(Cl)c3cccnc3c2O)cc1 (stereo unspecified),1,-1,11,0,.,.,
Cc1ccc(NC(=O)C2(N3C(=O)CC3c3ccco3)CCCCC2)cc1 (stereo unspecified),-5,1,68*,0,1,17,
O=C(/C=C/c1ccco1)NCCCCNC(=O)/C=C/c1ccco1,-29,0,57*,0,71*,8,AS interf DR=>6.5
NC(=O)NC(=O)COC(=O)c1c2c(nc3ccccc13)/C(=C\c1ccco1)CCC2,-4,-1,61*,0,79*,-7,AS interf DR=>7
C1=C(c2ccc3c(c2)CN(C2CCOCC2)CCO3)Cc2ccccc21,11,-1,-11,0,.,.,
CC(Oc1cccc(Cl)c1)C(=O)Nc1cccc(F)c1 (stereo unspecified),2,0,20,0,.,.,
Fc1ccccc1CN1CCN(C2CCCCC2)CC1,1,1,61*,0,8,-1,
O=C(C1CCCN(Cc2ccc(Cl)cc2)C1)N1CCCCCC1 (stereo unspecified),14,0,88*,0,-10,-3,
c1ccc(-c2ccc(OCCN3CCNCC3)cc2)cc1,-22,-2,56*,0,-9,-3,
N#CC1=C(N)Oc2n[nH]c(-c3ccc([N+](=O)[O-])cc3)c2C12C(=O)Nc1ccccc12 (stereo unspecified),14,3,6,0,.,.,
COc1cc(CN2CCN(Cc3ccc(F)cc3)CC2)cc(OC)c1OC,-2,1,84*,0,13,10,
CC1CN(Cc2ccc(C(F)(F)F)cc2)CC(C)O1 (stereo unspecified),8,-1,55*,0,1,4,
O=C1NC(=O)/C(=C\c2cccn2-c2ccc(C(=O)O)cc2)N1,13,-1,66*,0,9,-5,
O=C(c1ccco1)N1CCN(Cc2ccccc2Br)CC1,-40,0,60*,0,6,14,
CC(C)C(NC(=O)c1ccc(F)cc1)C(=O)O (stereo unspecified),1,-1,3,0,.,.,
O=S(=O)(c1ccc2c(c1)OCCO2)N1CCN(c2cc(N3CCCC3)ncn2)CC1,-13,3,80*,0,8,19,
COc1ccc(OC)c(NC(=S)NCC2CCCO2)c1 (stereo unspecified),3,1,-9,0,.,.,
COc1ccccc1-n1c(=S)sc2c(=O)n(-c3ccccc3)c(SCc3ccccc3F)nc21,1,-1,9,0,.,.,
CCOc1ccc(N2CC(NC(=O)N3CCc4ccccc43)CC2=O)cc1 (stereo unspecified),-8,1,2,0,.,.,
CC1(C)Cc2c(sc3nc(NNC(=O)c4ccccc4)[nH]c(=O)c23)CO1,7,0,73*,0,13,9,
COc1ccc(NC(=O)c2ccc(NC(=O)c3ccc(NC(=O)c4cccc(C)c4)cc3)cc2)cc1,2,2,-2,0,.,.,
COc1cc(Nc2nccn3c(-c4cccc5ccccc45)cnc23)cc(OC)c1OC,16,3,-19,-1,.,.,
CCCCCC(O)(CCCCC)C(=O)NN1CCCCC1,-1,1,72*,0,-3,-1,
CCOc1cc(CO)ccc1OCC(=O)Nc1cccc(C(F)(F)F)c1,0,-1,1,0,.,.,
SMILES,TEAD-YAP inh,GPR151 ag,MITF inh,FBW7 activator,MITF confirm,AS interf ctr,others
CCCCC1(Nc2ccc(C)cc2)C(=O)N(c2ccccc2)N(c2ccccc2)C1=O,-1,0,-8,0,.,.,
CCOc1ccc(CN2CCN(Cc3ccc(OC)cc3OC)CC2)cc1,19,2,68*,1,5,-4,
CC/C=C\C/C=C\C=C\[C@@H](O)CCCCCCCC(=O)O,.,-3,0,.,.,.,
CCOc1ccc(CN2CCC(N3CCCC(C)C3)CC2)cc1 (stereo unspecified),-3,0,53*,0,1,0,
COC(=O)CN1C(=O)S/C(=C/c2ccc([N+](=O)[O-])o2)C1=O,-11,0,62*,0,47*,4,AS interf DR=>6.5
Cc1cc(OCCn2ccnc2)cc(C(C)C)c1,-5,0,57*,0,5,-1,
Cc1ccc(OCCCN2CCNCC2)c([N+](=O)[O-])c1,4,0,37,0,.,.,
COc1cc(Br)c(C2NC(=O)NC(C)=C2C(C)=O)cc1OC (stereo unspecified),-4,0,16,0,.,.,
CCSc1nc2ccccc2n1CCN(C)C,-1,2,0,0,.,.,
COc1ccc(CN2CCC(N3CCCCC3)CC2)cc1,-10,-1,54*,0,16,-12,
Cc1cc(NC(=O)C(C)NC2CCCC2)no1 (stereo unspecified),-3,0,52*,0,-2,7,
CCOc1ccc(OCCN2CCOCC2)cc1,-18,1,76*,0,10,15,
COc1ccc(CN2CCN(Cc3ccc(SC)cc3)CC2)cc1OCc1ccccc1,18,0,55*,0,3,11,
CCc1ccc(NC(=O)CSC2=C(C#N)C(c3cccs3)C(C(=O)Nc3ccccc3)=C(C)N2)cc1 (stereo unspecified),11,0,57*,0,3,2,
O=C(O)c1ccc(-c2nc(-c3ccccc3)c(-c3ccc(C(=O)c4ccccc4)cc3)[nH]2)cc1,1,0,5,0,.,.,
Cc1nnc(SCC(=O)Nc2nc3c(s2)CC(C)CC3)s1 (stereo unspecified),-16,0,2,0,.,.,
CC(=O)c1ccc(NC2=C(N3CCOCC3)C(=O)c3ccccc3C2=O)cc1,0,0,3,0,.,.,
CC1CCCN(C2CCN(Cc3ccc(Cl)cc3)CC2)C1 (stereo unspecified),-13,0,56*,0,6,2,
CCOC(=O)N1CCN(S(=O)(=O)c2ccc(C(=O)Nc3ccc(Cl)cc3)cc2)CC1,-9,1,-19,0,.,.,
Cc1nonc1CN(C)Cc1ccc(OCC(O)CN2CCc3ccccc3C2)cc1 (stereo unspecified),-7,2,-9,0,.,.,
COc1cccc(OC)c1C(=O)Nn1c(C2CCCCC2)nc2ccccc2c1=O,12,-1,10,0,.,.,
Cn1c(Nc2nc(NCCc3ccc(O)cc3)c3ncn(-c4ccccc4)c3n2)nc2ccccc21,19,-4,1,1,.,.,
Cc1ccc(C(C)C)cc1OCCCCn1ccnc1,1,2,53*,0,8,8,
Cc1cc(=O)[nH]c(-n2nc(-c3cccs3)cc2NC(=O)CC(C)(C)C)n1,10,-1,9,0,.,.,
O=C(CCCCC1SCC2NC(=O)NC21)NC1(c2ccc3c(c2)OCO3)CCCC1 (stereo unspecified),-7,1,113*,-1,102*,18,AS interf DR=i
